Screening results: PubChem BioAssay, several laboratories
Mtb FBA inh: inhibits M. tuberculosis FBA enzyme. purified M. tuberculosis FBA, fluorescence read-out. inhibition, % at 1 µM. hit rate 2.3% among 360,000. P9WQA3. AID 588726; in the data active = inhibition above about 27%;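 also: 0% = vehicle and 100% = reference inhibitor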
Target sequence (P9WQA3 whole entry, looked up): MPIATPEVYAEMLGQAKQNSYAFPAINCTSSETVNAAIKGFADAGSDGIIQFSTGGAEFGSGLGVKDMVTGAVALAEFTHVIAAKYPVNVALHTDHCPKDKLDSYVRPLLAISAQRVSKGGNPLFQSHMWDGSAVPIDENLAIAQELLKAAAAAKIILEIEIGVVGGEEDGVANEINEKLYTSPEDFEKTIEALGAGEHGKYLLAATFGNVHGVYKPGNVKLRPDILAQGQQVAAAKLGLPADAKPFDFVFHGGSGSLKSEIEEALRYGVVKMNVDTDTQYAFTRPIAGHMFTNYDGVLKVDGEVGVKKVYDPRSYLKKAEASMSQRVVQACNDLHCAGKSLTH
GDH-TPI counter-1: GDH-TPI coupled enzyme inhibition counter-screen. GDH-TPI coupled enzyme counterscreen, NADH absorbance. inhibition, % at 4.8 µM. hit rate 1.2% among 360,000. AID 588335;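 also: 0% = DMSO wells and 100% = wells lacking the enzyme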
BH1578 lux ind: induces V. cholerae light production without autoinducers; hit rate 0.16% among 350,000; activation, % at 18.7 µM; V. cholerae BH1578 lux reporter, luminescence, 6 h; in the data active = activation mostly above about 9.7%, no sharp cut-off
CCHFV vOTU inh: CCHFV vOTU protease inhibition | Pep-AMC fluorescence | inhibition, % at 11.5 µM | hit rate 0.55% among 370,000 | AID 651958; also: 0% = vehicle wells with enzyme and 100% = no enzyme wells
Mtb FBA inh conf: Mtb FBA inhibition, confirmed. hit rate 78% among 5,600. AID 651616. purified M. tuberculosis FBA, fluorescence read-out. shares compounds with Mtb FBA inh. inhibition, % at 1 µM; in the data active = inhibition above about 27%;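 also: 0% = vehicle wells and 100% = reference inhibitor wells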
GDH-TPI counter-2: inhibits GDH-TPI coupling enzymes, flagging Mtb FBA hits; shares compounds with Mtb FBA inh; GDH-TPI coupled enzyme counterscreen, fluorescence; inhibition, % at 1 µM; hit rate 81% among 5,600; AID 652141; in the data active = inhibition above about 10%
Starred values were filed as active, the others as inactive; i = inactive; nt = no result shown; + = active, no number. Hits are enriched below; roughly 3.9% of the tested compounds scored in any of these assays. Rule as the data show it, unless noted: active = inhibition above about 30%; inactive = the rest.

SMILES	Mtb FBA inh	GDH-TPI counter-1	BH1578 lux ind	CCHFV vOTU inh	Mtb FBA inh conf	GDH-TPI counter-2
O=S(=O)(Nc1nc2cc3c(cc2nc1Cl)OCCO3)c1ccccc1	47.9*	2.9	-0.4	-35.0	60.8*	37.4*
COc1cc(NS(=O)(=O)c2ccc(NC(=S)Nc3ccccc3)cc2)nc(OC)n1	-3.1	7.0	i	11.1	nt	nt
CCOC(=O)[C@]12Cc3cc(OC)ccc3[C@H]1N(CC(=O)OC)C(=O)c1cc(OC)ccc12	nt	nt	nt	-1.9	nt	nt
CS(=O)(=O)Nc1ccccc1-c1cccc2nccn12	39.6*	-0.9	1.3	-25.3	57.8*	39.0*
Cn1c(=O)c2c(c3ccccc31)OC(=O)CC2c1cccnc1 (stereo not drawn)	7.0	7.2	i	-14.9	nt	nt
ClC1=C(Cl)C2(Cl)C3C(Cl)C=CC3C1(Cl)C2(Cl)Cl (stereo not drawn)	-1.5	2.8	-0.3	-4.3	nt	nt
COc1cc2c(c3ccccc13)CCCC2=O	110.3*	11.5	-2.2	-139.7	115.9*	91.2*
Cc1cccc(CC2CC(=O)N(c3ncccn3)C2=O)c1 (stereo not drawn)	1.4	12.0	i	-5.2	nt	nt
O=c1ccc2ccc(OCCOc3cccc(Cl)c3)cc2o1	49.4*	11.3	-0.3	-22.9	173.1*	157.2*
O=C(c1ccc2nc(-c3ccccc3)c(-c3ccccc3)nc2c1)N1CCCCC1	33.5*	14.6	i	-30.6	92.6*	63.5*
O=C(CNC(=O)Cc1ccc(Cl)cc1)NCc1ccco1	-4.5	3.7	-0.8	1.4	nt	nt
CN(CCO)c1cc(N(C)CCO)c([N+](=O)[O-])cc1[N+](=O)[O-]	-1.5	19.6	i	5.8	nt	nt
COc1ccc2cc3cc(C(=O)NCCc4ccc(OC)c(OC)c4)oc3nc2c1	30.5*	45.4*	-0.4	-19.8	54.2*	45.9*
COc1ccccc1Cn1c(=O)oc2ccccc21	-1.1	7.1	0.8	-9.2	nt	nt
Cc1ccc(S(=O)(=O)CC(=O)Nc2cccc(C)n2)cc1	-1.2	-6.0	-4.5	-0.3	nt	nt
O=C(COC(=O)COc1ccccc1)Nc1ncc(Cl)cc1Cl	7.1	3.5	-3.8	8.9	nt	nt
CCn1c(/C=C/c2ccccc2)nc2ccccc2c1=O	-1.0	25.1	-0.3	6.9	nt	nt
CCCCOc1ccc(C(=O)N2CCN(c3ccc(N4CCOCC4)nn3)CC2)cc1	30.2*	5.2	0.6	-44.1	6.5	-6.2
CC1(Cc2ccccc2OC(F)(F)F)C(=O)Nc2cc(-c3ccccc3Cl)ccc21 (stereo not drawn)	-3.0	1.8	-0.4	6.9	nt	nt
O=C(CCNc1cccc(F)c1)c1cc2ccccc2o1	28.4*	2.5	i	-9.3	3.6	-5.1
CC(=O)Oc1ccc2c(=O)c(-c3ccccc3)c(C)oc2c1	42.7*	2.8	-0.2	-51.4	49.4*	43.1*
COc1ccc(CCn2c(=N)c(C(=O)N3CCN(C)CC3)cc3c(=O)n4ccccc4nc32)cc1	9.6	14.9	1.4	-1.4	nt	nt
CC(=O)c1sc(=S)n(Cc2ccccc2)c1C	-0.6	24.8	i	0.2	nt	nt
CN(C)c1oc(-c2ccc(OCc3ccccc3)cc2)nc1C#N	109.5*	25.6	-11.5	-14.0	-5.7	-5.2
Cc1ccc(S(=O)(=O)N2[C@@H](c3ccc(Cl)cc3)C(C(=O)O)=CC[C@H]2c2ccc(C(C)C)cc2)cc1	-0.5	9.7	4.5	27.4	nt	nt
SMILES	Mtb FBA inh	GDH-TPI counter-1	BH1578 lux ind	CCHFV vOTU inh	Mtb FBA inh conf	GDH-TPI counter-2
CN1CCN(C(=O)c2ccc3nc(-c4ccccc4)c(-c4ccccc4)nc3c2)CC1	30.2*	10.4	-1.4	-50.0	168.1*	135.2*
Cc1cccc(-c2nc3ccc(C(=O)N4CCC5(CC4)OCCO5)cc3nc2-c2cccc(C)c2)c1	42.5*	16.2	i	-37.0	117.2*	78.6*
CC(=O)c1ccc(S(=O)(=O)N(C)CCCC(=O)NCc2ccc3c(c2)OCO3)cc1	83.9*	9.1	-14.3	7.8	144.1*	95.9*
COc1cc(NC(=O)CCC(=O)Nc2ccc3nc(N4CCOCC4)cc(C)c3c2)cc(OC)c1OC	106.2*	23.6	-0.3	-6.4	40.1*	30.5*
CCC(=O)N/C(=N\OCc1ccc(F)cc1)c1nonc1NC(=O)CC	-5.4	-8.2	-0.3	-5.5	nt	nt
S=C(Nc1cccc2ccccc12)Nc1cccc2ccccc12	88.2*	7.3	i	-17.0	96.0*	73.2*
O=C(Nc1cccc(-c2nnco2)c1)c1cccs1	3.9	6.1	0.8	-12.5	nt	nt
CCc1ccc([C@@H]2C[C@H]3[C@@H](CN2S(=O)(=O)c2ccc(C)cc2)C(=O)C[C@@H](c2ccccc2)N3S(=O)(=O)c2ccc(C)cc2)cc1	-0.1	5.7	-0.2	5.4	nt	nt
